Among the data in PubChem BioAssay (NCATS) are Potency, max response and outcome values, retold here.

Results filed as inconclusive are left out. A number with no mark means an inactive call. Calls of active or inactive are those of the source. Calls follow the shape of the dose curve; as a rule, active = well fitted inhibition curve with a large enough effect; inconclusive = small, poorly fitted or top-dose-only effect; inactive = flat fitted curve, though single readings scatter.

What all share (experiment): Cytotoxic Profiling of Annotated Libraries Using Quantitative High-Throughput Screening (AID 1296008); also: nearly all actives have a fitted effect of over 60% in size
Conditions in all cases: Five cell lines viability, CellTiter-Glo ATP luminescence, 48-72 h; max response: hits give low values
(ATP-based viability assays read luminescence as a measure of living cells.)

One experiment concerns CRL-7250. In outline: (§1)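 Compounds were pin-transferred onto cells and incubated 48 or 72 hr at 37 degree Celsius, 95% humidity. CellTiter-Glo was added, plates sat 10 min at room temperature, then ATP-coupled luminescence was imaged as the viability read-out.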
The next experiment relates to HEK293. Summed up: as §1
In the next experiment the test system is HaCat. Summed up: as §1
In a further experiment the test system is KB-3-1. In outline:
as §1

The subject of the next experiment is NIH3T3. Summed up: as §1
% is scaled to controls: 0 for no effect and ±100 for the full control effect; potency is read from the fitted curve at half-maximal effect.

For the compound `CCCCNc1ncc2c(-c3ccc(CN4CCN(C)CC4)cc3)cn(C3CCC(O)CC3)c2n1` (stereo not given), the Potency in the experiment on CRL-7250 was 5.17 µM (active); in the experiment on HEK293, 7.31 µM (active); in the experiment on HaCat, 0.92 µM (active); in the experiment on KB-3-1, 1.03 µM (active); in the experiment on NIH3T3, 1.3 µM (active).

With `Cc1nc(C)c(-c2ccc(C3CCC(CC(=O)O)CC3)cc2)nc1C(N)=O` (stereo not given), the max response with CRL-7250 was 0.3%; in the experiment with HEK293 it was -0.422%; in the experiment with HaCat, -2.77%; in the experiment with KB-3-1, -11.8%; in the experiment with NIH3T3 it was 2.81%.

In the case of `C/C1=C\CC[C@]2(C)O[C@@H]2[C@H](O)[C@H](C(C)C)[C@H](OC(=O)/C=C/c2ccccc2)C1`, the max response with CRL-7250 was -51%; with HEK293 it was -26.5%; with HaCat it was -5.06%; with KB-3-1, -3.73%; with NIH3T3, 2.07%.

`C=C1CCC2C(C)(C(=O)O)CCCC2(C)C1CCC(C)CC(=O)O` (stereo not given): the max response in the experiment with CRL-7250 was 1.5%; in the experiment on HEK293, -0.0508%; in the experiment on HaCat, 3.35%; in the experiment with KB-3-1 it was -0.708%; with NIH3T3 it was -9.77%.

With `Cc1cc(C)c(CNC(=O)c2cc(-c3ccc(CN4CCOCC4)cc3)cc3c2cnn3C2CCCC2)c(=O)[nH]1`, the max response with CRL-7250 was 1.71%; in the experiment with KB-3-1, 8.22%; in the experiment on NIH3T3 it was -0.531%. The Potency in the experiment with HEK293 was 14.8 µM (active). The call in the experiment with HaCat was inactive.

With `CC(O)CCC1C(CO[C@@H]2O[C@H](CO)[C@@H](O)[C@H](O)[C@H]2O)CC(O)CC1(C)C` (stereo not given in full), in the experiment with CRL-7250, the outcome was inactive. Also, the max response in the experiment on HEK293 was 1.92%; in the experiment with HaCat, -5.9%; in the experiment with KB-3-1 it was 8.38%; in the experiment on NIH3T3 it was -8.75%.

`CC(=O)O[C@@H]1[C@H](O[C@@H]2O[C@@H](CO)[C@H](O)[C@H]2O)[C@@H](O[C@@H]2O[C@@H](C)[C@H](O[C@@H]3OC[C@@H](O)[C@H](O)[C@H]3O)[C@@H](O)[C@H]2O)[C@H](OC(=O)[C@]23CCC(C)(C)C[C@H]2C2=CCC4[C@@]5(C)CC[C@H](O[C@@H]6O[C@H](C(=O)O)[C@@H](O)[C@H](O)[C@H]6O[C@@H]6O[C@H](CO)[C@H](O)[C@H](O)[C@H]6O)[C@@](C)(C=O)C5CC[C@@]4(C)[C@]2(C)CC3)O[C@@H]1C` (stereo not given in full): the compound was called inactive in the experiment on CRL-7250 and with HaCat. The values for the max response with HEK293, in the experiment with KB-3-1 and in the experiment with NIH3T3 were -1.69%, 5.7% and 4.82%, respectively.

With `CC1(O)CCCC2(C)C1CCC13CC(CO)C(CCC12)C3` (stereo not given), the max response was -2.17% with CRL-7250, -21.4% in the experiment on HEK293, 2.13% in the experiment with HaCat and -0.27% in the experiment on NIH3T3. The compound was called inactive in the experiment on KB-3-1.

On to `CC(C)c1nnc(-c2ccc(-c3ccccc3)nc2)n1-c1cccc2nonc12`, for which the max response in the experiment with CRL-7250 was -7.02%; in the experiment with HEK293 it was 3.01%; with HaCat, 4.99%; with KB-3-1 it was 2.23%; in the experiment with NIH3T3, 4.73%.

`CC(c1ncncc1F)C(O)(Cn1cncn1)c1ccc(F)cc1F` (stereo not given): the outcome in the experiment with CRL-7250 was inactive. Moreover, the max response in the experiment with HEK293 is -0.4%; in the experiment on HaCat it was -2.25%; in the experiment with KB-3-1, 0.345%; in the experiment with NIH3T3 it was -5.84%.

With `COC(=O)C1=COC(O[C@@H]2O[C@H](CO)[C@@H](O)[C@H](O)[C@H]2O)[C@H]2[C@@H]1[C@H](OC(=O)CCc1ccc(O)cc1)C[C@]2(C)O` (stereo not given in full), the result in the experiment with CRL-7250 was inactive. Also, the max response is 0.992% in the experiment with HEK293, -1.18% with HaCat, -2.46% with KB-3-1 and 2.76% in the experiment with NIH3T3.

As for `CS(=O)(=O)N1CCC(NC(=O)c2[nH]ncc2NC(=O)c2c(Cl)cccc2Cl)CC1`, the Potency in the experiment with CRL-7250 is 3.26 µM (active); with HEK293, 1.16 µM (active); with HaCat, 4.61 µM (active); with KB-3-1, 0.82 µM (active); in the experiment with NIH3T3, 2.59 µM (active).

As for `C[C@@H]1C[C@@H](O)[C@@]23CO[C@@H](O)[C@@H]2CCC[C@@H]3[C@@]12C[C@@H](c1ccoc1)OC2=O`, the max response in the experiment with CRL-7250 is 0.0668%; in the experiment on HEK293 it was -9.22%; in the experiment on HaCat, -27.9%; with KB-3-1 it was 7.75%; in the experiment with NIH3T3, 4.21%.

`C=CC(C)(O)CC[C@H]1C(=C)CCC2[C@](C)(C(=O)O)CCC[C@@]21C` (stereo not given in full): the max response is 2.31% in the experiment on CRL-7250; -3.52% in the experiment with HEK293; -5.99% in the experiment with HaCat; 0.39% with KB-3-1; 2.59% with NIH3T3.

`C(#Cc1nc2ncccc2nc1OCCN1CCCC1)c1ccccc1`: the Potency was 6.51 µM (active) in the experiment with CRL-7250; 1.84 µM (active) in the experiment on HEK293; 5.8 µM (active) in the experiment on HaCat; 8.2 µM (active) with KB-3-1; 5.17 µM (active) in the experiment on NIH3T3.

Consider `CC(C)S(=O)(=O)NC[C@H](C)c1ccc(NC(=O)c2cc(F)cc(F)c2)cc1`, for which, in the experiment on CRL-7250, the outcome was inactive. For the same compound, the max response with HEK293 was -6.11%; in the experiment with HaCat, -5.79%; with KB-3-1, 3.14%; in the experiment on NIH3T3, 3.47%.

As for `COc1cc(N2CCOCC2)ccc1Nc1ncc(Cl)c(Nc2ccccc2NS(C)(=O)=O)n1`, the max response in the experiment on CRL-7250 is -96.5%. In addition, the Potency with HEK293 is 1.84 µM (active); in the experiment on HaCat it was 4.61 µM (active); in the experiment with KB-3-1 it was 2.31 µM (active); in the experiment with NIH3T3 it was 6.51 µM (active).

Consider `C=C1CCC2C(C(C)(C)O)CCC2(C)CC(O)C(=C)CCC1O` (stereo not given), for which the max response was -17.3% in the experiment with CRL-7250; 2.07% in the experiment on HEK293; -2.57% in the experiment on HaCat; 2.13% with KB-3-1; -9.68% with NIH3T3.

On to `C[C@@H]1C(=O)O[C@H]2[C@H](O)C34[C@H]5C[C@@H](C(C)(C)C)C36[C@@H](OC(=O)[C@@H]6O)O[C@@]4(C(=O)O5)[C@@]12O` (stereo not given in full), for which the max response was 3.72% with CRL-7250; -1.33% with HEK293; -29.1% with HaCat; -3.61% with KB-3-1; -2.5% in the experiment with NIH3T3.
